Records with an inconclusive call do not appear. Active and inactive are the calls of the source. Calls come from the whole dose curve; as a rule, active = well fitted cell-killing curve with a large enough effect; inconclusive = small, poorly fitted or top-dose-only effect; inactive = flat fitted curve, though single readings scatter.
Assay: Cell Viability - LYMP2-011 (AID 969);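 note: 0% = DMSO only and full inhibition = 92 µM tetraoctylammonium bromide; nearly all actives have a fitted effect of over 60% in size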
Settings: LYMP2-011 lymphoblastoid cells viability; series mostly up to 92.2 µM; viability change, negative = cytotoxic: at the top concentration
Description: NIH Chemical Genomics Center [NCGC]
NIH Molecular Libraries Screening Centers Network [MLSCN]
National Institutes of Environmental Health Sciences [NIEHS]
National Toxicology Program [NTP]
We have developed a 1536-well cell-based assay for quantitative high throughput screening (qHTS) against a number of cell lines to determine in vitro cytotoxicity of small molecules. This particular assay uses a human lymphoblastoid cell line (LYMP2-011) purchased from Coriell Institute for Medical Research.
NCGC Assay Protocol Summary:
The CellTiter-Glo luminescent cell viability assay (Promega) is a homogeneous method to measure the number of viable cells in culture. The end point readout of this assay is based on quantitation of intracellular ATP, an indicator of metabolic activity, using the luciferase reaction. Luciferase catalyzes the oxidation of beetle Luciferin to oxyluciferin and light in the presence of ATP. The luminescent signal is proportional to amount of ATP present.
Using the CellTiter-Glo luminescent cell viability assay, the amount of cellular ATP was measured in the lymphoblastoid cell line with complete culture medium following compound treatment for 24 hours. The assay was performed in opaque white Kalypsys 1536-well plates. In the screen, tetraoctylammonium bromide was used as positive control. Library compounds were measured for their ability to cause acute toxicity in the cell line, as reflected by a decrease in intracellular ATP levels, in a concentration-dependent manner. […] AC50 values were determined from concentration-response data modeled with the standard Hill equation.
qHTS protocol for CellTiter Glo lymphoblastoid cellular assay
[Step] [Parameter] [Value] [Description]
1. Reagent; 5 uL; 2500 lymphoblastoid cells/well
2. Time; 5 hr; 37 C incubation
4. Controls; 23 nL; Tetraoctylammonium bromide 6.4pM to 92 uM
5. Time; 24 hr; 37 C incubation
6. Reagent; 5 uL; CellTiter Glo reagent
7. Time; 30 min; Room Temperature
8. Detection; Luminescence; Viewlux plate reader
Keywords: cell viability, cytotoxicity, lymphoblastoid cell line, luminescence, NTPHTS, NTPHTS_NCGC, NIEHS, DSSTox, MLSMR, MLSCN, NIH Roadmap, qHTS, NCGC

| SMILES | viability change, negative = cytotoxic |
| --- | --- |
| CCCN(CCC)c1c([N+](=O)[O-])cc(C(F)(F)F)cc1[N+](=O)[O-] | -2.33% (inactive) |
| O=[N+]([O-])CCO | 0.177% (inactive) |
| CCCBr | -3.23% (inactive) |
| CCOS(C)(=O)=O | -1.22% (inactive) |
| ClCc1ccccc1 | 0.424% (inactive) |
| O=Cc1ccc(Cl)cc1Cl | -9.67% (inactive) |
| Nc1ccc(-c2ccccc2)cc1 | -16.1% (inactive) |
| N#CCCC#N | 3.05% (inactive) |
| ClCCCCl | -1.44% (inactive) |
| CCOP(=O)(OCC)OCC | 1.44% (inactive) |
| Cc1cccc(C)c1N | 0.625% (inactive) |
| Cl/C=C/CCl | 5.36% (inactive) |
| Cc1cnc[nH]1 | 1.62% (inactive) |
| Nc1cccc(Cl)c1 | -3.12% (inactive) |
| O=S(=O)(O)F | -8.78% (inactive) |
| CCCCC(=O)Cl | -6.13% (inactive) |
| CC(C)[N+](=O)[O-] | 3.6% (inactive) |
| CC(C)[C@]12CC(=O)[C@H](C)[C@H]1C2 | -6.23% (inactive) |
| ClC(Br)Br | 3.81% (inactive) |
| O=C(O)CCl | -8.55% (inactive) |

| SMILES | viability change, negative = cytotoxic |
| --- | --- |
| CC(=O)NNc1ccccc1 | -8.41% (inactive) |
| OCCBr | 2.69% (inactive) |
| CC(C)OC(=O)Cc1ccccc1 | -0.777% (inactive) |
| COc1c(C(C)(C)C)cc([N+](=O)[O-])c(C)c1[N+](=O)[O-] | 1.53% (inactive) |
| CC(C)(Cl)[N+](=O)[O-] | -1.76% (inactive) |
| FC(Cl)(Cl)Cl | 1.67% (inactive) |
| CC(C)C#N | 0.074% (inactive) |
| c1ccc(C2CO2)cc1 (stereo not given) | 1.46% (inactive) |
| O=[N+]([O-])c1ccccc1O | 0.379% (inactive) |
| CCCCOCC1CO1 (stereo not given) | -2.51% (inactive) |
| Cc1ccc2c(c1N)C(=O)c1ccccc1C2=O | -19.8% (inactive) |
| CN(C)C(=O)Nc1cccc(C(F)(F)F)c1 | -0.732% (inactive) |
| CN=C=O | -6.3% (inactive) |
| Clc1cc(Cl)c(Cl)c(Cl)c1 | 3.35% (inactive) |
| Cc1ccc2c(C)cccc2c1 | -2.94% (inactive) |
| C[N+](=O)[O-] | 3.12% (inactive) |
| Cc1ccc(N)cc1C | -4.3% (inactive) |
| C=CC(=O)OCC(C)C | -1.5% (inactive) |
| CCCCC#N | 1.35% (inactive) |
| CC(=O)[O-].CC(=O)[O-].CC(=O)[O-].[Cr+3] | -6.11% (inactive) |

Source: PubChem BioAssay (NCATS)
